Lassa entry – qHTS for Inhibitors of binding or entry into cells for Lassa Virus. Potency, µM (series often up to 49.2 µM), for inactives: top-dose activity change, negative = inhibition, hits mostly inhibitors. AID 720533, 2013. Lassa virus pseudotyped entry inhibition, cell-based qHTS. actives 4.1% (n = 18,000)
Marburg entry – qHTS for Inhibitors of binding or entry into cells for Marburg Virus | Marburg virus pseudotype entry/binding inhibition, cell-based | Potency, µM (top dose mostly 49.2 µM), inactives show at the highest dose activity change, negative = inhibition, actives largely listed as inhibitors | actives 6.5% (n = 18,000)
* = called active by the depositor; ! = repeats disagree; [ ] = remark or other dose. Hits are enriched below; roughly 7.1% of the tested compounds scored in any of these assays. Calls follow the shape of the full dose curve; tested in HEK293 cells. % is scaled to controls: 0 for no effect and ±100 for the full control effect; potency is read from the fitted curve at half-maximal effect.

How did Clc1ccc2nc(-c3ccccc3)[nH]c2c1 do in these assays?
Lassa entry: 8%; Marburg entry: 17%

Results for Brc1c(Br)c(Br)c2[nH]cnc2c1Br ?
Lassa entry: 9%; Marburg entry: -22%

What do the screens show for `CC1(C)CN(Cc2cccnc2)C(=O)[C@@H]1CC(=O)Nc1ccc(Br)cc1`?
Lassa entry: 10%; Marburg entry: inconclusive

How did Cc1cc(C)cc([C@H]2C[C@]34CN(Cc5ccccc5)[S+](=O)([O-])[C@@H]3C[C@@H]2O4)c1 do in these assays?
Lassa entry: -20%; Marburg entry: -15%

How did CC(Oc1cc(-n2cnc3ccc(OCC4CCN(C)CC4)cc32)sc1C(N)=O)c1ccccc1C(F)(F)F (stereo unspecified) do in these assays?
Marburg entry: 1.4µM*

Results for C[C@@H]1COc2cc(Br)ccc2S(=O)(=O)N1 ?
Lassa entry: 23%; Marburg entry: -24%

What do the screens show for `O[C@H]1C[C@H](c2ccccc2)N(Cc2cccs2)C[C@H]1n1cc(C2CC2)nn1`?
Lassa entry: 2%; Marburg entry: inconclusive

Results for NC(N)=NCC1COC2(CCCCC2)O1 (stereo unspecified) ?
Lassa entry: -1%[17.8 µM]; Marburg entry: -5%[17.8 µM]

How did COC(=O)[C@]1(C)CC[C@@]2(C)CC[C@@]3(C)C4=CC=C5C(=CC(=O)C(O)=C5C)[C@@]4(C)CC[C@@]3(C)C2C1 (stereo partly specified) do in these assays?
Lassa entry: 5.6µM*; Marburg entry: 3.5µM*

Results for Fc1ccc(C(c2ccc(F)cc2)N2CCN(C/C=C/c3ccccc3)CC2)cc1 ?
Lassa entry: 32µM*!; Marburg entry: 2.5µM*

How did CC(=O)OC1CC2C(C)(C)C(O)CC(O)[C@@]2(C)C2CC[C@@]3(C)C(=CC(=O)OC3c3ccoc3)[C@]12C (stereo partly specified) do in these assays?
Lassa entry: 0%; Marburg entry: -26%

Results for CC(C)(C)NC(=O)[C@H]1CC[C@H]2[C@@H]3CC=C4C=C(C(=O)O)CC[C@]4(C)[C@H]3CC[C@]12C ?
Lassa entry: 9%; Marburg entry: 20%

What do the screens show for `Clc1ccc2c(c1)C(N1CCNCC1)=Nc1ccccc1O2`?
Lassa entry: inconclusive; Marburg entry: 11µM*!

What do the screens show for `Cc1c(C(=O)NCC2(N3CCCCC3)CCCC2)cnn1-c1nccc(-c2ccccc2F)n1`?
Lassa entry: -9%; Marburg entry: -18%

How did O=c1nc2ccccc2c2n1C[C@H](CN1CCN(c3ccccc3)CC1)N2 do in these assays?
Lassa entry: -1%; Marburg entry: 0%

Results for O=C1C[C@@H](c2ccccc2)[C@H](c2ccc(Br)cc2)O1 ?
Lassa entry: -19%[8.59 µM]; Marburg entry: -17%[8.59 µM]

What do the screens show for `CCC(O)CNC(=O)c1cnn(-c2ncc3c(n2)-c2ccc(OC)cc2CC3)c1C1CC1` (stereo unspecified)?
Lassa entry: 8%; Marburg entry: 0%

What do the screens show for `COC(=O)N1C(C)=Cc2ccccc2C1CC(C)=CC(C)=O` (stereo unspecified)?
Lassa entry: -6%[8.59 µM]; Marburg entry: -10%[8.59 µM]

What do the screens show for `COCCN1C(=O)C2=C(C1=O)C1N(C)c3ccccc3[C@@]13C[C@@H](CO)N=C3N2` (stereo partly specified)?
Lassa entry: 18%[8.59 µM]; Marburg entry: 25%[8.59 µM]

How did COC(=O)C1(C(=O)OC)CC=CCc2ccccc2[C@H]1C[N+](=O)[O-] do in these assays?
Lassa entry: -8%[8.59 µM]; Marburg entry: 3%[8.59 µM]

What do the screens show for `C#CCN1C(=O)CC[C@@]23C1=NC(C(=O)OC)=C(C(=O)OC)[C@@H]2N(Cc1ccccc1)c1ccccc13`?
Lassa entry: -23%[8.59 µM]; Marburg entry: -20%[8.59 µM]

Results for CC1=C(C/C=C(\C)CCC[C@H](C)CCC[C@H](C)CCCC(C)C)C(=O)c2ccccc2C1=O ?
Lassa entry: -16%; Marburg entry: -2%

How did COC(=O)C12CC3=CCC4C(=O)N(c5ccccc5)C(=O)C4C3Cc3ccccc3[C@H]1CNC2=O (stereo partly specified) do in these assays?
Lassa entry: 21%[8.59 µM]; Marburg entry: 5%[8.59 µM]

What do the screens show for `CCCCC/C=C\C/C=C\C/C=C\CCCCCCC(=O)NC(C)C(=O)O` (stereo unspecified)?
Lassa entry: 3%; Marburg entry: -4%

What do the screens show for `C[C@@]12C(=O)OC(=O)[C@]1(C)C1CCC2O1`?
Lassa entry: 2.2µM*; Marburg entry: 4.5µM*

How did C[C@H]1[C@@H](C(=O)N2CCCC2)CC(=O)C(=NOCc2ccccc2)C[C@H]1c1ccccc1 do in these assays?
Marburg entry: 0%[8.59 µM]

How did Cc1ccc(C2(O)CCN(CCCC(=O)c3ccc(F)cc3)CC2)cc1 do in these assays?
Lassa entry: -18%; Marburg entry: inconclusive

Results for C=CCOC(=O)N[C@H](C(C(=O)OC)=C(C)NCc1ccccc1)c1cccc(C(F)(F)F)c1 ?
Lassa entry: 31%[8.59 µM]; Marburg entry: 3%[8.59 µM]

Results for COc1ccc2c(c1)[C@@]1(OCCC=C[C@@H]1C)C(=O)N2Cc1ccc(Br)cc1 ?
Lassa entry: -21%[8.59 µM]; Marburg entry: 5%[8.59 µM]

What do the screens show for `CC(C)Nc1oc(-c2ccccc2)nc1-c1ccc(C(F)(F)F)cc1`?
Lassa entry: -11%[8.59 µM]; Marburg entry: -8%[8.59 µM]

How did COc1ccc2c(c1)CCc1cnc(-n3ncc(C(=O)NCC(C)(C)CN(C)C)c3C)nc1-2 do in these assays?
Lassa entry: inconclusive; Marburg entry: 4.5µM*

What do the screens show for `CNCCCCOc1ccccc1Cc1ccccc1`?
Lassa entry: inconclusive; Marburg entry: 7.1µM*

What do the screens show for `CCCCc1oc2ccc(NS(C)(=O)=O)cc2c1C(=O)c1ccc(OCCCN(CCCC)CCCC)cc1`?
Lassa entry: 13µM*; Marburg entry: 6.3µM*

What do the screens show for `CC(C)C[C@@H](/C=C/S(C)(=O)=O)NC(=O)[C@H](CC(C)C)NC(=O)[C@H](CC(C)C)NC(=O)OCc1ccccc1`?
Lassa entry: 1.1µM*; Marburg entry: inconclusive

What do the screens show for `C=CCOC(=O)C(C(C)=O)[C@@H](NC(=O)OC)c1cccs1` (stereo partly specified)?
Lassa entry: -15%[8.59 µM]; Marburg entry: -6%[8.59 µM]

What do the screens show for `CO[C@H]1[C@@H](O)C[C@H](O[C@H]2[C@@H](O)C[C@H](O[C@H]3[C@@H](O)C[C@H](O[C@H]4CC[C@@]5(C)[C@H](CC[C@@H]6[C@@H]5C[C@@H](O)[C@]5(C)[C@@H](C7=CC(=O)OC7)CC[C@]65O)C4)O[C@@H]3C)O[C@@H]2C)O[C@@H]1C`?
Lassa entry: inconclusive; Marburg entry: 7.1µM*

What do the screens show for `CC(NC(C)(C)C)C(=O)c1cccc(Cl)c1` (stereo unspecified)?
Lassa entry: 28%; Marburg entry: 3.5µM*!

What do the screens show for `COc1cccc(CS(=O)(=O)c2ccccc2)c1`?
Lassa entry: 2%; Marburg entry: 10%

What do the screens show for `COc1cc(NCc2ccc3nc(N)nc(N)c3c2C)cc(OC)c1OC`?
Lassa entry: inconclusive; Marburg entry: 4.5µM*

What do the screens show for `CO[C@H]1C=CO[C@@]2(C)Oc3c(C)c(O)c4c(O)c(c(/C=N/N5CCN(C6CCCC6)CC5)c(O)c4c3C2=O)NC(=O)/C(C)=C\C=C[C@H](C)[C@H](O)[C@@H](C)[C@@H](O)[C@@H](C)[C@H](OC(C)=O)[C@@H]1C`?
Lassa entry: inconclusive; Marburg entry: -18%

Results for CCCC=Cc1ccc(CN2C(C(C)C)C(=O)N(Cc3cn(CCC4OCCO4)nn3)CCS2(=O)=O)cc1 (stereo unspecified) ?
Marburg entry: -25%

Results for CN(C)C(=O)C(CCN1CCC(O)(c2ccc(Cl)cc2)CC1)(c1ccccc1)c1ccccc1 ?
Lassa entry: 25µM*!; Marburg entry: 6.3µM*

What do the screens show for `CC(C)(C)NCC(O)COc1ccc(NC(=O)NC2CCCCC2)cc1` (stereo unspecified)?
Lassa entry: -10%; Marburg entry: -9%

Bioassay records from PubChem BioAssay.
